Experimental data reported in PubChem BioAssay (EPA / NIEHS).
Active and inactive are the calls of the source. The calls were made as follows: active = hit-call score of the fitted dose curve at least 0.9, where 1 is the maximum; inactive = score below 0.9.

The compounds below were run on Lipase C (LIPC), LIPC (gene 3990) (assay: LTEA_HepaRG_LIPC: Life Technologies and Expression Analysis (LTEA) Assay for Lipase C (LIPC) using HepaRG (AID 2283514)). Settings: mRNA level, 48 h; actives raise or lower the signal.
In short: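 In this multiplexed gene-expression screen, human HepaRG cultures received test chemicals for 48 h across eight concentrations with 100 uM highest, in duplicate. Values reflect LIPC mRNA induction or suppression versus DMSO vehicle, from normalized qRT-PCR.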

Compound | AC50 | outcome
CSC(=O)c1c(C(F)F)nc(C(F)(F)F)c(C(=O)SC)c1CC(C)C | 91.9 µM (active) | 
CCOc1cc(C(C)(C)C)ccc1C1COC(c2c(F)cccc2F)=N1 (centres undefined) | 33 µM (active) | 
COC(=O)N(C(=O)N1CO[C@@]2(C(=O)OC)Cc3cc(Cl)ccc3C2=N1)c1ccc(OC(F)(F)F)cc1 | 40 µM (active) | 
CC(C)N1C(=O)c2ccccc2NS1(=O)=O |  | inactive
CCCC(=NOCC)C1=C(O)CC(CC(C)SCC)CC1=O (centres undefined) |  | inactive
C=CCOC(=O)C(C)(C)OC(=O)c1cc(-n2c(=O)cc(C(F)(F)F)n(C)c2=O)ccc1Cl |  | inactive
CC(C)Oc1cccc(NC(=O)c2ccccc2C(F)(F)F)c1 |  | inactive
CC(C)NC(=O)N1CC(=O)N(c2cc(Cl)cc(Cl)c2)C1=O | 10.2 µM (active) | 
CC(C)(C)C(=O)C(Oc1ccc(Cl)cc1)n1cncn1 (centres undefined) |  | inactive
CC1(C)CCC(=Cc2ccc(Cl)cc2)C1(O)Cn1cncn1 (centres undefined) |  | inactive
COCC(=O)N(c1c(C)cccc1C)C(C)C(=O)OC (centres undefined) |  | inactive
CCOc1nc(F)cc2nc(S(=O)(=O)Nc3c(Cl)cccc3Cl)nn12 |  | inactive
COP(=O)(OC)O/C(C)=C/C(=O)N(C)C |  | inactive
CC(C)N1C(=O)N(c2ccccc2)CSC1=NC(C)(C)C | 72.2 µM (active) | 
